The subject of the first test is PPARg:RXRa 270nM:90nM, anti-RXR (NR concentration 270 nM, RXRa partner concentration 90 nM). The test can be described thus: PBM binding z-score (relative to random genomic background probes); higher = stronger binding; sequences stand for … in GC…GCGATTGACAGCGTAGAATGAAGG
Summed up:
(§1)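 Ligand-free nuclear receptor dimers were applied to custom Agilent 4×180K protein-binding microarrays whose double-stranded probes carried direct-repeat seeds, single-nucleotide variants, half-site ablations and random human genomic background sequences in 34-nt variable regions. Incubation lasted 1 h. Binding z-scores were computed against the random background probes from regression-normalized fluorescence.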
For CCTAGCAGGCCAATCTAGGTCACTCAAGGCTTGA, the PBM binding z-score amounted to 2.47.

In the case of CAAACTAGGTCACAGTGGTCAAAGTCCGTGCGTA, the PBM binding z-score was determined as 6.97.

The sequence CAAACTAGGTCACTAAAGGTCAAAGTCGAATGAC had a PBM binding z-score of 8.33.

Turning to GCTTACGGGTCCAAGGTTATAGCATGAATAGAAT, the PBM binding z-score was 2.86.

Turning to ATATGTAGGTTATCGGGTCATACAGTTTGCGCAT, the PBM binding z-score turned out to be 6.2.

TACCCTAGGTCATTCAGGGGCCAGTATAGAAAGC came in with a PBM binding z-score of 2.63.

As for TCTTGTAGATCAACAGGAGGTTAATAAAGATCGA, the PBM binding z-score is 1.68.

As to TCTAGTTGGTCTAAGGTCACACACTCGAAATGCG, the PBM binding z-score is 6.51.

As for TAGCCTAGGTCATGGGCCAGTGTACCACGCGAAC, the PBM binding z-score stood at 3.87.

CCTACGGGGCCACGAAAGGTCATTGATTCAGTGA: the PBM binding z-score amounted to 3.88.

With TCTTGTAGATCGATAGAGGTTAAGAAAGTGCGCT, the PBM binding z-score turned out to be 1.66.

AGAATGAGGTTACCAAAGGTCAGGGAAACGCTTG: the PBM binding z-score was determined as 5.63.

In turn, CCGAGTTGGTCAAGGTCACACACGCTATAGGTAC returned a PBM binding z-score of 3.37.

In turn, ACTTACGGGTCTACGAGGTTATAGCACGCGTATA gave a PBM binding z-score of 0.426.

In turn, AGTCAAAGTTCAGGACGACGTAACGTAAAGCACG showed a PBM binding z-score of 4.5.

CGTCCAAGGTCAGCGGGTCAGTGAAAGCGACGTG: the PBM binding z-score worked out at 4.84.

The sequence ATATGTAGGTTAGCTGGGGTCCTTCAGACTAGGC returned a PBM binding z-score of 2.75.

With GATATAGGGTCAGCTAGAGGCCAGAGTATGGAAA, the PBM binding z-score came to 3.86.

For the next test, the system named is PPARg:RXRa 30nM:10nM, anti-RXR (NR concentration 30 nM, RXRa partner concentration 10 nM). The description is as above. Summed up:
as §1
In turn, AGAATGAGGTTAAGTTCAGGGAAACAGAATACAT gave a PBM binding z-score of 1.62.

Consider CCTACTGGACCAAGGTCATTGATCAGTCAAAGCA, for which the PBM binding z-score came out at 0.593.

In the case of ATCTCTAGGTTAAGATAGTTCAGTGAATGCAAAT, the PBM binding z-score was determined as 0.609.

Regarding CAAACTAGTTCAAGAGGTCAAAGTCCGCTTCCCG, the PBM binding z-score was determined as 2.85.

The sequence CCTACTGGGCCATTCAGAGGTCAATGATCATATG came in with a PBM binding z-score of 0.908.

In turn, AGAATGGGGTTACCAAAGATCAGGGAAACGCTTG came in with a PBM binding z-score of 1.72.

The sequence ATCGAAAGGTCCAAGGTGAGTATACCCACCCGAA yielded a PBM binding z-score of 0.219.

Turning to ACTCGGATGACAAAGGTCAGAGCTACGCCAGTGA, the PBM binding z-score was 3.76.

In turn, AGTCAAAGTTCATCTAGGTAACATAAGATATGCT came in with a PBM binding z-score of 3.85.

Regarding CCTAGTTGGTCAAGGTCACACCCGCTATAGGTAC, the PBM binding z-score was 1.13.

Regarding TCTAGTTGGTCACGGAGGTCACAAACGACGGGTA, the PBM binding z-score is 3.19.

In turn, AGAATGAGGTTAAACGTAGATCAGGGAAGAAAGT came in with a PBM binding z-score of 1.87.

ACTTACGGCTCAACGAGGTTATAGCACGCGTATA: the PBM binding z-score is -0.186.

Regarding AATACAGGGTGACTAGGCCAGAGTAGGTACGAAT, the PBM binding z-score worked out at 0.461.

Sequence GCTGCTAGTTCAACTGATGGTCAGCTAAAGCTCG came in with a PBM binding z-score of -0.685.

In the case of TAGCCTAGGTCATTCAGGGGCCAGCATAGAAAGC, the PBM binding z-score was found to be 0.723.

In the case of TTGCCTAGGTCATTGGGCCAGTATAGTACGCATC, the PBM binding z-score worked out at 1.

Sequence AGAATGAGATTACCAAAGATCAGGGAAACGCTTG returned a PBM binding z-score of -0.00239.

ATCGAAAGGTCGACCAGGTGAGTATACACCGTTT returned a PBM binding z-score of 1.16.

The sequence CCTTACGGGTTACTCCAGGTTATAGCATCGGAGT returned a PBM binding z-score of -0.136.

In turn, TCTGCTAGGTCAACGTTGGTCAGCTAATCTGCTA showed a PBM binding z-score of 1.9.

Turning to ATATGTAGGATAGCTGGGGTCATTCAGACTAGGC, the PBM binding z-score was 1.01.

The sequence CCTAGCAGGCCAATCTAGGTCACTCAAGGCTTGA gave a PBM binding z-score of 0.115.

Take CAAACTAGGTCACAGTGGTCAAAGTCCGTGCGTA: the PBM binding z-score is 5.52.

Sequence CAAACTAGGTCACTAAAGGTCAAAGTCGAATGAC gave a PBM binding z-score of 6.31.

GCTTACGGGTCCAAGGTTATAGCATGAATAGAAT yielded a PBM binding z-score of 1.43.

ATATGTAGGTTATCGGGTCATACAGTTTGCGCAT: the PBM binding z-score was 4.38.

TACCCTAGGTCATTCAGGGGCCAGTATAGAAAGC registered a PBM binding z-score of 0.859.

TCTTGTAGATCAACAGGAGGTTAATAAAGATCGA registered a PBM binding z-score of 2.71.

On to TCTAGTTGGTCTAAGGTCACACACTCGAAATGCG, for which the PBM binding z-score stood at 5.71.

TAGCCTAGGTCATGGGCCAGTGTACCACGCGAAC came in with a PBM binding z-score of 1.39.

The sequence CCTACGGGGCCACGAAAGGTCATTGATTCAGTGA had a PBM binding z-score of 1.18.

On to TCTTGTAGATCGATAGAGGTTAAGAAAGTGCGCT, for which the PBM binding z-score amounted to 2.48.

In the case of AGAATGAGGTTACCAAAGGTCAGGGAAACGCTTG, the PBM binding z-score is 3.27.

The sequence CCGAGTTGGTCAAGGTCACACACGCTATAGGTAC returned a PBM binding z-score of 0.931.

As to ACTTACGGGTCTACGAGGTTATAGCACGCGTATA, the PBM binding z-score worked out at 0.256.

The sequence AGTCAAAGTTCAGGACGACGTAACGTAAAGCACG displayed a PBM binding z-score of 1.87.

The sequence CGTCCAAGGTCAGCGGGTCAGTGAAAGCGACGTG showed a PBM binding z-score of 1.19.

Turning to ATATGTAGGTTAGCTGGGGTCCTTCAGACTAGGC, the PBM binding z-score was found to be 0.715.

Turning to GATATAGGGTCAGCTAGAGGCCAGAGTATGGAAA, the PBM binding z-score turned out to be 1.25.

The test system of a further test is PPARg:RXRa 90nM:30nM, anti-RXR (NR concentration 90 nM, RXRa partner concentration 30 nM). Described as above. Summed up:
as §1
The sequence AGAATGAGGTTAAGTTCAGGGAAACAGAATACAT returned a PBM binding z-score of 3.51.

CCTACTGGACCAAGGTCATTGATCAGTCAAAGCA registered a PBM binding z-score of 1.95.

For the sequence ATCTCTAGGTTAAGATAGTTCAGTGAATGCAAAT, the PBM binding z-score stood at 1.15.

In turn, CAAACTAGTTCAAGAGGTCAAAGTCCGCTTCCCG yielded a PBM binding z-score of 4.8.

Regarding CCTACTGGGCCATTCAGAGGTCAATGATCATATG, the PBM binding z-score worked out at 2.2.

For the sequence AGAATGGGGTTACCAAAGATCAGGGAAACGCTTG, the PBM binding z-score came out at 3.47.

As for ATCGAAAGGTCCAAGGTGAGTATACCCACCCGAA, the PBM binding z-score was found to be 0.627.

As for ACTCGGATGACAAAGGTCAGAGCTACGCCAGTGA, the PBM binding z-score is 5.58.

Turning to AGTCAAAGTTCATCTAGGTAACATAAGATATGCT, the PBM binding z-score came out at 5.76.

For CCTAGTTGGTCAAGGTCACACCCGCTATAGGTAC, the PBM binding z-score was 2.4.

As to TCTAGTTGGTCACGGAGGTCACAAACGACGGGTA, the PBM binding z-score worked out at 3.12.

Take AGAATGAGGTTAAACGTAGATCAGGGAAGAAAGT: the PBM binding z-score was 3.12.

As to ACTTACGGCTCAACGAGGTTATAGCACGCGTATA, the PBM binding z-score was -0.0465.

AATACAGGGTGACTAGGCCAGAGTAGGTACGAAT: the PBM binding z-score worked out at 1.08.

GCTGCTAGTTCAACTGATGGTCAGCTAAAGCTCG showed a PBM binding z-score of -0.415.

In the case of TAGCCTAGGTCATTCAGGGGCCAGCATAGAAAGC, the PBM binding z-score stood at 1.28.

In turn, TTGCCTAGGTCATTGGGCCAGTATAGTACGCATC returned a PBM binding z-score of 2.47.

Sequence AGAATGAGATTACCAAAGATCAGGGAAACGCTTG came in with a PBM binding z-score of 0.0878.

The sequence ATCGAAAGGTCGACCAGGTGAGTATACACCGTTT returned a PBM binding z-score of 2.44.

In turn, CCTTACGGGTTACTCCAGGTTATAGCATCGGAGT showed a PBM binding z-score of 0.413.

The sequence TCTGCTAGGTCAACGTTGGTCAGCTAATCTGCTA had a PBM binding z-score of 2.71.

ATATGTAGGATAGCTGGGGTCATTCAGACTAGGC gave a PBM binding z-score of 2.38.

CCTAGCAGGCCAATCTAGGTCACTCAAGGCTTGA showed a PBM binding z-score of 1.49.

CAAACTAGGTCACAGTGGTCAAAGTCCGTGCGTA returned a PBM binding z-score of 7.04.

Take CAAACTAGGTCACTAAAGGTCAAAGTCGAATGAC: the PBM binding z-score is 8.16.

For the sequence GCTTACGGGTCCAAGGTTATAGCATGAATAGAAT, the PBM binding z-score is 2.47.

Consider ATATGTAGGTTATCGGGTCATACAGTTTGCGCAT, for which the PBM binding z-score worked out at 5.61.

Regarding TACCCTAGGTCATTCAGGGGCCAGTATAGAAAGC, the PBM binding z-score turned out to be 2.15.

The sequence TCTTGTAGATCAACAGGAGGTTAATAAAGATCGA returned a PBM binding z-score of 2.08.

TCTAGTTGGTCTAAGGTCACACACTCGAAATGCG: the PBM binding z-score worked out at 6.57.

In the case of TAGCCTAGGTCATGGGCCAGTGTACCACGCGAAC, the PBM binding z-score was 2.66.

The sequence CCTACGGGGCCACGAAAGGTCATTGATTCAGTGA gave a PBM binding z-score of 2.46.

On to TCTTGTAGATCGATAGAGGTTAAGAAAGTGCGCT, for which the PBM binding z-score was found to be 1.93.

Sequence AGAATGAGGTTACCAAAGGTCAGGGAAACGCTTG yielded a PBM binding z-score of 4.99.

The sequence CCGAGTTGGTCAAGGTCACACACGCTATAGGTAC showed a PBM binding z-score of 2.65.

With ACTTACGGGTCTACGAGGTTATAGCACGCGTATA, the PBM binding z-score amounted to 0.0516.

AGTCAAAGTTCAGGACGACGTAACGTAAAGCACG registered a PBM binding z-score of 4.

As to CGTCCAAGGTCAGCGGGTCAGTGAAAGCGACGTG, the PBM binding z-score came to 2.81.

ATATGTAGGTTAGCTGGGGTCCTTCAGACTAGGC: the PBM binding z-score came out at 1.78.

For GATATAGGGTCAGCTAGAGGCCAGAGTATGGAAA, the PBM binding z-score was 2.44.

These data come from the supplement of paper PMC6555819.
